Source: PubChem BioAssay
Shown are actives, neighbours in structure and some others; about 2.3% of the full set was active somewhere.
M1 ag = activates human CHRM1 receptor; 360,000 tested, 0.33% active; CHO-K1 hM1, Fluo-8 calcium fluorescence, agonist mode; 0% DMSO, 100% acetylcholine EC100; P11229; activation, % at 3 µM;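 active = activation above the run's mean compound activation plus 3 SD, cut at about 16% in these data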;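 also: peak over basal fluorescence ratio within a 140 s kinetic read after compound addition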
Target sequence (P11229 whole entry, looked up): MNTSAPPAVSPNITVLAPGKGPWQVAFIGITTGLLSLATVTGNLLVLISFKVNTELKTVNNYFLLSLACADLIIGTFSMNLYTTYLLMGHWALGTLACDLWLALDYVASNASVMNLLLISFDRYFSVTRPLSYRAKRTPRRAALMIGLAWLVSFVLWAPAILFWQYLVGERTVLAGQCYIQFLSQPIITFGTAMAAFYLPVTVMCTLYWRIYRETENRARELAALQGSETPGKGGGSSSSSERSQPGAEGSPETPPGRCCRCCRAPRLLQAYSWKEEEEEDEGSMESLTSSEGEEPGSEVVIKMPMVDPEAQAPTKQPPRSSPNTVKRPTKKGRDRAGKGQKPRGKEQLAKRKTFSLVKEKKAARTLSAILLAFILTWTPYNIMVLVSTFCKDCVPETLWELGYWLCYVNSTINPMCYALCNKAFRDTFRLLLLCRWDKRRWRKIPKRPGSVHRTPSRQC
CHO-K1 Ca ag = counter-screen for M1 agonists: effect in parental CHO-K1 cells. activation, % at 3 µM. Fluo-8 calcium fluorescence; scaled to maximal ATP response, vehicle zero. 360,000 tested, 0.48% active; in the data active = activation above about 15%;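 also: untransfected CHO-K1 host cells lacking M1 receptor as counterscreen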
CHO-K1 Ca antag = M1 antagonist counterscreen hit in parental CHO-K1 cells; inhibition, % at 3 µM; 360,000 tested, 0.6% active; ATP-induced calcium, Fluo-8 fluorescence;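 active = inhibition above a per-plate cutoff, the plate's mean sample inhibition plus 3 SD, cut at about 24% in these data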;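 also: 0% = DMSO plus EC80 ATP and 100% = DMSO alone without ATP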
CHRM1 antagonist = human CHRM1 antagonism; P11229; CHO-K1 hM1, Fluo-8 calcium fluorescence, ACh EC80 antagonist; inhibition, % at 3 µM; 360,000 tested, 1.3% active; AID 588852;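 active = percent inhibition above its own plate's cutoff, namely the mean of that plate's compound wells plus 3 SD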;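 also: peak over basal fluorescence ratio during 140 s after agonist addition; 0% = ACh EC80 plus DMSO and 100% = DMSO alone without agonist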
M1 PAM = positive allosteric modulators of human M1 muscarinic receptor | P11229 | CHO-K1 hM1, Fluo-8 calcium fluorescence, ACh EC20; 0% = ACh EC20, 100% = maximal ACh | activation, % at 3 µM | 360,000 tested, 0.088% active | AID 588819; in the data active = activation above about 19%, passing the limit was not always enough
CHO-K1 Ca PAM = counter-screen for M1 PAMs: effect in parental CHO-K1 cells. ATP EC20, Fluo-8 calcium fluorescence; 0% at ATP EC20, 100% at ATP max. activation, % at 3 µM. 360,000 tested, 0.02% active. AID 602247;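 active = activation above the run cutoff, the mean activation of all test compounds plus 3 SD, cut at about 40% in these data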;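 also: peak over basal fluorescence ratio in a 140 s read after ATP addition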
Starred values were filed as active, the others as inactive.

CC(=O)N1CC(=O)Nc2ccc(Br)cc2C1c1ccc(F)cc1 (stereo not given) was read as M1 ag -4.4, CHO-K1 Ca ag -0.1, CHO-K1 Ca antag -9.0, CHRM1 antagonist -11.8, M1 PAM 6.0 and CHO-K1 Ca PAM -6.5.
Screening FC(F)(F)c1ccc2c(c1)N(CCCN1CCN(CCCl)CC1)c1ccccc1S2 returned M1 ag -4.7, CHO-K1 Ca ag 0.5, CHO-K1 Ca antag 4.5, CHRM1 antagonist 42.5*, M1 PAM -18.0 and CHO-K1 Ca PAM 9.8.
Screening COc1ccc(CNCCc2ccc(Cl)cc2Cl)cc1 returned M1 ag -4.7, CHO-K1 Ca ag 0.7, CHO-K1 Ca antag -10.2, CHRM1 antagonist -12.3, M1 PAM 6.7 and CHO-K1 Ca PAM 24.6.
CN(C)C1CCc2[nH]c3c(F)cc(F)cc3c2C1 (stereo not given) was read as M1 ag -8.6, CHO-K1 Ca ag 0.8, CHO-K1 Ca antag 1.9, CHRM1 antagonist 34.6*, M1 PAM -17.7 and CHO-K1 Ca PAM 13.8.
`CN(CC=CCN(C)P(=S)(N1CC1)N1CC1)P(=S)(N1CC1)N1CC1` gave M1 ag -4.6, CHO-K1 Ca ag 6.1, CHO-K1 Ca antag -0.5, CHRM1 antagonist -2.3, M1 PAM 5.6 and CHO-K1 Ca PAM 5.7.
`CN1CCC(OC(=O)C2c3ccccc3Oc3ccccc32)CC1` gave M1 ag -6.9, CHO-K1 Ca ag 0.9, CHO-K1 Ca antag -17.8, CHRM1 antagonist 98.8*, M1 PAM -21.3 and CHO-K1 Ca PAM 22.6.
`CCCOC(=O)C1C2CCC(O2)C1C(=O)O` (stereo not given) gave M1 ag -1.5, CHO-K1 Ca ag 1.4, CHO-K1 Ca antag -26.2, CHRM1 antagonist -13.3, M1 PAM 11.5 and CHO-K1 Ca PAM 14.6.
